From PubChem BioAssay (NCATS)
Results filed as inconclusive are left out. Calls of active or inactive are those of the source. Unless noted, calls follow the shape of the full dose curve.

How the values were obtained:
[1] = qHTS for Inhibitors of the Functional Ribonucleoprotein Complex (vRNP) of Lassa (LASV) Arenavirus: LASV Primary Screen - GLuc reporter signal (AID 1347082; calls by dose curve; tested in HEK293 reporter line; also: nearly all actives have a fitted effect of over 60% in size)
[2] = qHTS for Inhibitors of the Functional Ribonucleoprotein Complex (vRNP) of Lassa (LASV) Arenavirus: Viability assay - alamar blue signal for LASV Primary Screen (AID 1347083; calls by dose curve; tested in HEK293 reporter line; also: nearly all actives have a fitted effect of over 80% in size)
[3] = qHTS for Inhibitors of the Functional Ribonucleoprotein Complex (vRNP) of Lymphocytic Choriomeningitis Arenaviruses (LCMV): Viability assay - alamar blue signal for LCMV Primary Screen (AID 1347085; calls by dose curve; tested in HEK293 reporter line; also: nearly all actives have a fitted effect of over 80% in size)
[4] = biological target: Nucleoprotein (Lymphocytic choriomeningitis virus (strain Armstrong)) (UniProt P09992); assay: qHTS for Inhibitors of the Functional Ribonucleoprotein Complex (vRNP) of Lymphocytic Choriomeningitis Arenaviruses (LCMV): LCMV Primary Screen - GLuc reporter signal (AID 1347086); also: nearly all actives have a fitted effect of over 70% in size
% is scaled to controls: 0 for no effect and ±100 for the full control effect.
Also: series mostly up to about 57 µM.

Nucleoprotein (Lymphocytic choriomeningitis virus (strain Armstrong)), sequence (P09992 whole entry, looked up): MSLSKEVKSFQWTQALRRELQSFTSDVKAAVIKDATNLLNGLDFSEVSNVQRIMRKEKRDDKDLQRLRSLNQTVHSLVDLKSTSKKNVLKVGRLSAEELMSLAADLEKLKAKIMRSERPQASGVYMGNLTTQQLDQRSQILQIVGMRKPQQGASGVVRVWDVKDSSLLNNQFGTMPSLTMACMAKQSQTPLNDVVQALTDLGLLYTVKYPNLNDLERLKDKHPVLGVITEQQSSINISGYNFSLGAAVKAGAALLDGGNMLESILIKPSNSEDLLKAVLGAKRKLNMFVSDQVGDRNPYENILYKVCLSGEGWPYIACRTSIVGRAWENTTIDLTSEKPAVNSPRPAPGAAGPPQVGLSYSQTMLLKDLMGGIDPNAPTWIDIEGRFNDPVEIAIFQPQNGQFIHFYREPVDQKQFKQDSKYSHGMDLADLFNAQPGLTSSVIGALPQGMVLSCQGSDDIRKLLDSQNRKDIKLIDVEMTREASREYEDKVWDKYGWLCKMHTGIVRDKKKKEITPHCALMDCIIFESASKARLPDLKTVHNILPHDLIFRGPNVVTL

NCCC(=O)O
inactive: Potency [1] | Potency [2] | Potency [3] | Potency [4]

CC(=O)[C@@]1(O)CCC2C3CC[C@H]4C[C@@H](O)CC[C@]4(C)C3CC[C@@]21C (stereo not given in full)
inactive: Potency [1] | Potency [2] | Potency [3] | Potency [4]

CCCCCCC[C@@H](C/C=C/CCC(=O)O)OC
inactive: Potency [1] | Potency [2] | Potency [3] | Potency [4]

COc1ccc([C@H]2c3cc(OC)c(OC)cc3C[C@@H](C)[C@@H]2C)cc1OC
inactive: Potency [1] | Potency [2] | Potency [3] | Potency [4]

COc1ccc(CCC(N)=O)cc1OC
inactive: Potency [1] | Potency [2] | Potency [3] | Potency [4]

CCCC(=O)C(C)=O
inactive: Potency [1] | Potency [2] | Potency [3] | Potency [4]

C/C(=C/CCC(C)[C@H]1CC[C@@]2(C)C3=C(CC[C@]12C)[C@@]1(C)CCC(=O)C(C)(C)[C@@H]1CC3)C(=O)O (stereo not given in full)
inactive: Potency [1] | Potency [2] | Potency [3] | Potency [4]

C[C@H]([C@@H](N)C(=O)N[C@@H](C(=O)O)[C@@H]1O[C@H](n2ccc(=O)[nH]c2=O)[C@@H](O)[C@H]1O)[C@@H](O)c1ccc(O)cn1
inactive: Potency [1] | Potency [2] | Potency [3] | Potency [4]

COC1=CC(=O)[C@@]2([C@@H]1O)[C@@H](Cl)C[C@]13C(OC)=C(OC)C(=O)C[C@]21CCN3C
inactive: Potency [1] | Potency [2] | Potency [3] | Potency [4]

CCC(=O)Nc1ccccc1
inactive: Potency [1] | Potency [2] | Potency [3] | Potency [4]

COc1cc2c(cc1O)C(Cc1ccc(O)cc1)NCC2 (stereo not given)
inactive: Potency [1] | Potency [2] | Potency [3] | Potency [4]

CC(=O)CCc1ccc(O)cc1
inactive: Potency [1] | Potency [2] | Potency [3] | Potency [4]

O[C@@H]1COC2[C@@H](O)CO[C@@H]21 (stereo not given in full)
inactive: Potency [1] | Potency [2] | Potency [3] | Potency [4]

CC(C)=CCCC(C)CC=O (stereo not given)
inactive: Potency [1] | Potency [2] | Potency [3] | Potency [4]

COC(=O)C1=CO[C@@H](OC2OC(CO)C(O)C(O)C2O)[C@@H]2C(CO)=CC[C@H]12 (stereo not given in full)
inactive: Potency [1] | Potency [2] | Potency [3] | Potency [4]

CCN1C[C@@]2(COC)CCC(OC)[C@]34C5C[C@]6(O)[C@@H](OC)C[C@](OC(C)=O)(C([C@H](OC)C23)[C@H]14)C5[C@H]6OC(=O)c1ccc(OC)cc1 (stereo not given in full)
inactive: Potency [1] | Potency [2] | Potency [3] | Potency [4]

NC[C@@H]1O[C@@H](O[C@H]2[C@@H](O)[C@H](O[C@@H]3[C@@H](O)[C@@H](N)C[C@H](N)[C@H]3O[C@H]3O[C@H](CN)[C@@H](O)[C@@H](O)[C@H]3N)O[C@H]2CO)[C@H](N)[C@@H](O)[C@@H]1O
inactive: Potency [1] | Potency [2] | Potency [3] | Potency [4]

COc1cc2oc(=O)ccc2cc1O
inactive: Potency [1] | Potency [2] | Potency [3] | Potency [4]

COC(=O)CC1[C@@]2(C)C[C@]34OC5(C)OC6(C7CC(=O)OC(c8ccoc8)[C@]7(C)CCC6(O5)[C@]13C)C(OC(C)=O)[C@]4(OC(C)=O)C2OC(C)=O (stereo not given in full)
inactive: Potency [1] | Potency [2] | Potency [3] | Potency [4]

COc1cc(C)cc(C(=O)O)c1C1=C(O)c2cccc(O)c2C(=O)C1=O
inactive: Potency [1] | Potency [2] | Potency [3] | Potency [4]

CC1CCC(C(C)(C)S)C(=O)C1 (stereo not given)
inactive: Potency [1] | Potency [2] | Potency [3] | Potency [4]

O=C1/C(=C\c2ccc(O)c(O)c2)Oc2c1ccc(O[C@@H]1O[C@H](CO)[C@@H](O)[C@H](O)[C@H]1O)c2O
inactive: Potency [1] | Potency [2] | Potency [3] | Potency [4]

O=C(O)c1ccccc1
inactive: Potency [1] | Potency [2] | Potency [3] | Potency [4]

N[C@H](C(=O)O)c1ccc(O)c(C(=O)O)c1
inactive: Potency [1] | Potency [2] | Potency [3] | Potency [4]

Cc1ccnc(N)c1
inactive: Potency [1] | Potency [2] | Potency [3] | Potency [4]

OC[C@H]1O[C@@H](Oc2ccc(O)cc2)[C@H](O)[C@@H](O)[C@H]1O
inactive: Potency [1] | Potency [2] | Potency [3] | Potency [4]

C=C1C(=O)OC2C1C(OC(=O)C(C)=CC)CC(=C)C1C(O)C3OC3(C)C21O (stereo not given)
inactive: Potency [1] | Potency [2] | Potency [3] | Potency [4]

CCCCC/C=C\C/C=C\C=C\[C@@H](O)C/C=C\CCCC(=O)O
inactive: activity change, negative = inhibition [1] -0.303% [at 0.757 µM] | activity change, negative = reduced viability [2] 9.41% [at 0.757 µM] | activity change, negative = lower viability [3] 16.7% [at 0.757 µM] | activity change, negative = inhibition [4] 14.7% [at 0.757 µM]

CC(C)=CCCC1(C)C=Cc2c(c(C)cc3c2[nH]c2cc(O)ccc23)O1 (stereo not given)
inactive: Potency [1] | Potency [2] | Potency [3] | Potency [4]

C[C@@H](O)CCCCn1c(=O)c2c(ncn2C)n(C)c1=O
inactive: Potency [1] | Potency [2] | Potency [3] | Potency [4]

Cc1c[nH]c(C=C2C(=O)Nc3ccccc32)c1CCC(=O)O
inactive: Potency [1] | Potency [2] | Potency [3] | Potency [4]

N#CC(=C(O)c1ccc(Cl)cc1Cl)c1nc2cc(Cl)ccc2c(=O)[nH]1
inactive: Potency [1] | Potency [2] | Potency [3] | Potency [4]

C/C(=C/CCC(C)(O)C1CC[C@@]2(C)[C@@H]3CC=C4[C@@H](CC[C@H](O[C@H]5O[C@@H](CO)[C@H](O)[C@@H](O)[C@@H]5O)C4(C)C)[C@]3(C)C(=O)C[C@]12C)CO[C@@H]1O[C@H](CO)[C@@H](O)[C@H](O)[C@H]1O (stereo not given in full)
inactive: Potency [1] | Potency [2] | Potency [3] | Potency [4]

CSCCCN=C=S
inactive: Potency [1] | Potency [2] | Potency [3] | Potency [4]

CC1=CCC(C(C)C)C=C1 (stereo not given)
inactive: Potency [1] | Potency [2] | Potency [3] | Potency [4]

CCOc1ccc(O)cc1
inactive: Potency [1] | Potency [2] | Potency [3] | Potency [4]

CCCCCCCCCCCC(=O)c1c(O)cccc1O
inactive: Potency [1] | Potency [2] | Potency [3] | Potency [4]

CCc1nccc2c1[nH]c1ccccc12
inactive: Potency [1] | Potency [2] | Potency [3] | Potency [4]

O=C1C=C(c2ccccc2)CO1
inactive: Potency [1] | Potency [2] | Potency [3] | Potency [4]

C[C@@H]1O[C@@H](O[C@H]2[C@H](O)[C@@H](O)[C@H](Oc3c(-c4ccc(O)c(O)c4)oc4cc(O)cc(O)c4c3=O)O[C@@H]2CO)[C@H](O)[C@H](O)[C@H]1O
inactive: Potency [1] | Potency [2] | Potency [3] | Potency [4]

C[C@H]1OC(=O)CC[C@@H]2[C@]1(C)CCC1[C@@]2(C)CC[C@@]2(C)C3CC(C)(C)CC[C@]3(CO)CC[C@]12C (stereo not given in full)
inactive: Potency [1] | Potency [2] | Potency [3] | Potency [4]

CON(C)C(=O)N1N=C(c2cc(F)ccc2F)S[C@]1(CCCN)c1ccccc1
inactive: Potency [1] | Potency [2] | Potency [3] | Potency [4]

C[C@]1(CC/C(=C/CO)CO)[C@H](CO)CC[C@@]23COC(=O)C2=CCC[C@@H]31
inactive: Potency [1] | Potency [2] | Potency [3] | Potency [4]

CCCCC/C=C\C[C@@H]1O[C@H]1/C=C/C(O)C/C=C\CCCC(=O)O (stereo not given in full)
inactive: activity change, negative = inhibition [1] -3.16% [at 0.757 µM] | activity change, negative = reduced viability [2] 11.9% [at 0.757 µM] | activity change, negative = lower viability [3] 4.17% [at 0.757 µM] | activity change, negative = inhibition [4] 7.04% [at 0.757 µM]

COc1ccc2c(c1)CC1c3c(cc4c(c3-2)OCO4)CC[N+]1(C)[O-] (stereo not given)
inactive: Potency [1] | Potency [2] | Potency [3] | Potency [4]

CCCC(=O)OC
inactive: Potency [1] | Potency [2] | Potency [3] | Potency [4]

O=C(O)CCC/C=C\C/C=C\C=C\[C@@H](O)C/C=C\CCCCCO
inactive: activity change, negative = inhibition [1] 7.21% [at 0.757 µM] | activity change, negative = reduced viability [2] 9.56% [at 0.757 µM] | activity change, negative = lower viability [3] 9.51% [at 0.757 µM] | activity change, negative = inhibition [4] 12.9% [at 0.757 µM]

CC(=O)O[C@H](COc1c2ccoc2cc2oc(=O)ccc12)C(C)(C)O
inactive: Potency [1] | Potency [2] | Potency [3] | Potency [4]

Cn1c2c(c(=O)c3ccccc31)CCC(C)(C)O2
inactive: Potency [1] | Potency [2] | Potency [3] | Potency [4]

O=C1Nc2ccc(Cl)cc2C(C#CC2CC2)(C(F)(F)F)O1 (stereo not given)
inactive: Potency [1] | Potency [2] | Potency [3] | Potency [4]

COc1cc(CCc2ccccc2)c(C(=O)O)c(O)c1CC=C(C)C
inactive: Potency [1] | Potency [2] | Potency [3] | Potency [4]

COc1c2ccoc2c(OC[C@@H](O)C(C)(C)O)c2oc(=O)ccc12
inactive: Potency [1] | Potency [2] | Potency [3] | Potency [4]

CCCCC[C@H](O)/C=C/[C@H]1OC(=O)C[C@H](O)[C@@H]1C/C=C\CCCC(=O)O
inactive: activity change, negative = inhibition [1] 4.7% [at 5.82 µM] | activity change, negative = reduced viability [2] 8.43% [at 5.82 µM] | activity change, negative = lower viability [3] 3.55% [at 5.82 µM] | activity change, negative = inhibition [4] 3.12% [at 5.82 µM]

C[C@@H]1CC[C@]2(C(=O)O[C@@H]3O[C@H](CO)[C@@H](O)[C@H](O)[C@H]3O)CC[C@]3(C)C(=CCC4[C@@]5(C)C[C@@H](O)[C@H](O)[C@@](C)(C(=O)O[C@@H]6[C@H](O)C[C@@]7(C)C(CC[C@]8(C)C7CC=C7[C@H]9[C@](C(=O)O[C@@H]%10O[C@H](CO)[C@@H](O)[C@H](O)[C@H]%10O)(CC[C@@H](C)[C@@]9(C)O)CC[C@]78C)[C@@]6(CO)C(=O)O)C5CC[C@]43C)[C@@H]2[C@]1(C)O (stereo not given in full)
inactive: Potency [1] | Potency [2] | Potency [3] | Potency [4]

CC(C)c1onc(-c2c(Cl)cccc2Cl)c1COc1ccc(C=Cc2cccc(C(=O)O)c2)c(Cl)c1
inactive: Potency [1] | Potency [2] | Potency [3] | Potency [4]

COc1cc2c(c3oc(-c4ccccc4)cc(=O)c13)C=CC(C)(C)O2
inactive: Potency [1] | Potency [2] | Potency [3] | Potency [4]

COc1ccc(C[C@H]2c3cc(O)c(OC)cc3CC[N+]2(C)[O-])cc1O (stereo not given in full)
inactive: Potency [1] | Potency [2] | Potency [3] | Potency [4]

NC(=O)c1ncn([C@@H]2O[C@H](CO)[C@@H](O)[C@@H]2O)c1N
inactive: Potency [1] | Potency [2] | Potency [3] | Potency [4]

CO[C@H]1C=CCCC=CC(=O)O[C@H]([C@H](C)C(=O)CCCC2CC(=O)NC(=O)C2)C(C)=C[C@@H](C)[C@@H]1O
inactive: Potency [1] | Potency [2] | Potency [3] | Potency [4]

O=C(/C=C/c1ccccc1)OCCc1ccccc1
inactive: Potency [1] | Potency [2] | Potency [3] | Potency [4]
